esBAF inh: Bmi1 luciferase reporter increase in mESCs, primary screen, esBAF inhibitor project, mouse ES cells, Bmi1 luciferase knock-in, single point | 24 h; 100% = twice the neutral-well signal | reporter increase, % at 12.5 µM | 350,000 tested, 2% active | AID 602393, 2012; in the data active = activation above about 40%; inconclusive = no clear call, values can overlap the other calls;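 note: a rise in the Bmi1 reporter signal indicates esBAF inhibition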
MLL AF4-AF9 inh: inhibitors of AF4 peptide binding to AF9, primary screen, biochemical, AlphaScreen, biotin-AF4 peptide, FLAG-AF9, single point. inhibition, % at 10 µM. Protein AF-9 (Homo sapiens), P42568. 350,000 tested, 0.47% active;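 active = every replicate reaching a set inhibition limit, whatever the replicate mean, cut at about 25% in these data; inconclusive = mean inhibition reaches that limit but some replicates miss it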
Target sequence (P42568 whole entry, looked up): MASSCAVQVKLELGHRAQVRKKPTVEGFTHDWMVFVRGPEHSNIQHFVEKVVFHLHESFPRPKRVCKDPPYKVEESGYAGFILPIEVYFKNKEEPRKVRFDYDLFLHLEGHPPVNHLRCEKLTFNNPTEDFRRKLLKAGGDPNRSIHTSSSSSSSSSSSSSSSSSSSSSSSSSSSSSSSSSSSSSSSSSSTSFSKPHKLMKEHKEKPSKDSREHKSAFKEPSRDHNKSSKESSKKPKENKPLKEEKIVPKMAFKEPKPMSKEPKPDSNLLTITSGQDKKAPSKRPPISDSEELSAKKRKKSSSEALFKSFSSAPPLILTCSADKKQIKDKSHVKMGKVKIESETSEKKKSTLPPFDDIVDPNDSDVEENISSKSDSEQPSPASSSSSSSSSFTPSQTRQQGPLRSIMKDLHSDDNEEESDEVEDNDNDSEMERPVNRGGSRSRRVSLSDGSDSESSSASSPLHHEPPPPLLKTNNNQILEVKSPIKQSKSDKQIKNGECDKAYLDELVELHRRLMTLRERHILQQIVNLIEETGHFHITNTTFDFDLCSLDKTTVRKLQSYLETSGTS
Wnt bcat act: Wnt/beta-catenin pathway activators, primary screen, cell-based, plate reader, single point; AID 743398, 2014; Wnt/beta-catenin reporter cell assay, activator; activation, % at 9.35 µM; 300,000 tested, 1.2% active; in the data active = activation above about 30%, passing the limit was not always enough; inconclusive = no clear call, values can overlap the other calls
Ecoli rRNA inh: reduced GFP signal of wild-type E. coli, primary screen, bacterial rRNA inhibitor project, GFP/RFP fluorescence, OD600, single point | AID 720706, 2013 | 350,000 tested, 1.6% active | GFP signal change (wild-type ribosome), % (test concentration not listed) | E. coli WT GFP vs humanized-ribosome RFP mutants, 24 h; active compounds read low; DMSO median 0, no signal -100;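 active = significant combined selectivity score with lowered wild-type GFP, culture density cut under 30%, mutant RFP and density less affected; inactive = any of these conditions unmet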
MITF act: activators of MITF-driven TRPM1 promoter reporter, primary screen, cell-based, SK-MEL-5, luciferase, single point. SK-MEL-5 TRPM1-promoter luciferase, 24 h; % of positive control, neutral wells = 0. activation, % at 12.5 µM. 300,000 tested, 0.75% active. AID 588334, 2011;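 active = mean activation of at least 80% with every replicate also reaching 80%; inconclusive = mean reaches 80% but some replicate falls short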
Each line names hits and unclear results; the compound was inactive in the other large screens. This is a sample that favours compounds with a hit; in the whole collection about 3.7% have one here.

O=C(CN1C(=O)NC2(CCCC2)C1=O)N1CCN(c2ccccc2Cl)CC1	none
COc1cccc(S(=O)(=O)N2CCCCN3[C@H](CO)[C@@H](c4ccc(C#CCC(C)C)cc4)[C@H]3C2)c1	none (no result: Wnt bcat act, MITF act)
C=CCn1c(C)csc1=Nc1ccccc1C	MLL AF4-AF9 inh 27
O=C1CCCC(O)=C1Sc1cc(Cl)c(Cl)cc1Cl	Ecoli rRNA inh -23 (no result: MITF act)
C[C@H]1CN([C@@H](C)CO)S(=O)(=O)c2ccc(Br)cc2O[C@@H]1CN(C)C(=O)C1CC1	none (no result: Wnt bcat act, MITF act)
OCCc1ccc(NCCc2cccs2)cc1	esBAF inh 54 (no result: MITF act)
Oc1ccc(Br)cc1-c1ccnn1-c1ccccc1	Ecoli rRNA inh -39 (no result: MITF act)
N=c1c2c3c(sc2nc2n1CCCCC2)CCCCC3	esBAF inh 48 (no result: MLL AF4-AF9 inh, Wnt bcat act, Ecoli rRNA inh)
COc1ccc(NC(=O)C2(C)CCN2CC2CCCCC2)cc1OC (stereo not given)	none (no result: MITF act)
CCOCC(=O)N1CCN(Cc2ccc3c(c2)OCO3)CC1	Wnt bcat act 31
COc1ccc(NC(=O)/C(=C\c2cccs2)NC(=O)c2ccco2)cc1	none
CCCn1c(NCc2ccc(N(C)C)cc2)nc2ccccc21	none
O=C(NCc1nnc(SCC(=O)N2CCCc3ccccc32)o1)c1ccco1	Wnt bcat act 46
CCn1c(SCC(=O)N2CCCC2)nc2ccccc21	none (no result: esBAF inh)
OCCNc1c2ccccc2nc2c(F)c(F)c(F)c(F)c12	Wnt bcat act 251 (no result: esBAF inh, MLL AF4-AF9 inh, Ecoli rRNA inh)
C[C@H](CO)N1C[C@H](C)[C@@H](CN(C)CC2CC2)OCCCC[C@H](C)Oc2ccc(NC(=O)Nc3ccc4c(c3)OCO4)cc2C1=O	MLL AF4-AF9 inh 29 (no result: Wnt bcat act, MITF act)
O=C(Cc1ccccc1)N/N=C/C=C/c1ccccc1[N+](=O)[O-]	Wnt bcat act 35 (no result: esBAF inh, MITF act)
O=C(C[C@H]1C[C@@H]2c3cc(NC(=O)Cc4ccncc4)ccc3O[C@@H]2[C@H](CO)O1)NCc1ccc(-c2ccccc2)cc1	none (no result: Wnt bcat act, MITF act)
COc1ccc(N2CCN(Cc3csc(C)c3-c3ccc(C)cc3)CC2)cc1	none
O=C(CCN1CCOCC1)NNC(=O)Nc1cccc([N+](=O)[O-])c1	none
CCCOc1ccc(C(=O)N2CCCc3ccccc32)cc1	none (no result: MLL AF4-AF9 inh, Wnt bcat act, Ecoli rRNA inh, MITF act)
Cc1nnc(SCC(=O)NN2C(=O)NC3(CCCCC3)C2=O)s1	none
CC(C)OP(=O)(c1ccc(N(C)C)cc1)C(O)c1ccccc1 (stereo not given)	none (no result: esBAF inh, MLL AF4-AF9 inh, Ecoli rRNA inh, MITF act)
Cc1ccc(-n2cc(-c3ccccc3)[nH]c2=O)cc1F	esBAF inh 50, MITF act 113 (no result: MLL AF4-AF9 inh, Ecoli rRNA inh)
Cc1ccc(Cc2c(-c3ccccc3)nc3cc(C)ccn23)cc1	esBAF inh 42 (no result: MITF act)
COc1ccc(CN(C)C[C@@H]2Oc3ccc(NC(=O)Nc4ccc5c(c4)OCO5)cc3CC(=O)N([C@@H](C)CO)C[C@H]2C)cc1	MLL AF4-AF9 inh 27 (no result: Wnt bcat act, MITF act)
O=C(Nc1cccc(Cl)c1)c1csc([C@H]2C[C@H](O)[C@@H](CO)O2)n1	esBAF inh 65, Wnt bcat act inconclusive (no result: MITF act)
COc1ccc(S(=O)(=O)Nc2ccc3c(c2)CC(=O)N([C@H](C)CO)C[C@@H](C)[C@@H](CN(C)C(=O)NC2CCCCC2)O3)cc1	none (no result: Wnt bcat act, MITF act)
O=C(NC(=S)Nc1ccccc1N1CCOCC1)c1ccccc1F	Ecoli rRNA inh -34
C[C@@H]1CN([C@H](C)CO)C(=O)Cc2cc(N(C)C)ccc2O[C@@H]1CN(C)Cc1ccc(-c2ccccc2)cc1	MLL AF4-AF9 inh 44 (no result: Wnt bcat act, MITF act)
COc1ccc(NC(=O)Nc2ccc3c(c2)C(=O)N([C@H](C)CO)C[C@@H](C)[C@H](CN(C)CC2CC2)OCCCC[C@@H](C)O3)cc1	MLL AF4-AF9 inh 28 (no result: Wnt bcat act, MITF act)
COc1ccc(NCC(=O)N/N=C/c2c(C)nn(Cc3ccccc3)c2Cl)cc1	Ecoli rRNA inh -14
Nc1c(C(=O)NC2CCCC2)sc2nc(-c3cccs3)ccc12	none (no result: esBAF inh, MLL AF4-AF9 inh, Wnt bcat act, Ecoli rRNA inh)
C[C@@H]1CN([C@@H](C)CO)C(=O)c2ccccc2-c2ccccc2CO[C@@H]1CN(C)Cc1ccc2c(c1)OCCN2C	MLL AF4-AF9 inh 37 (no result: Wnt bcat act, MITF act)
C[C@H](CO)N1C[C@H](C)[C@@H](CN(C)S(=O)(=O)c2cn(C)cn2)Oc2ccc(NC(=O)Cc3cn(C)c4ccccc34)cc2CC1=O	none (no result: Wnt bcat act, MITF act)
O=C(NCCOc1ccc(F)cc1)C1CCC(=O)N(Cc2ccc(Cl)cc2)C1 (stereo not given)	none (no result: esBAF inh, MITF act)
Cc1c(O)ccc(/C(Cc2ccc3ccccc3n2)=N\O)c1O	esBAF inh 45, Wnt bcat act 36 (no result: MLL AF4-AF9 inh, Ecoli rRNA inh, MITF act)
CC1(C(=O)NS(=O)(=O)c2ccccc2Cl)CCN1C(=O)CC1CC1 (stereo not given)	none (no result: MITF act)
Oc1ccc2ccccc2c1CNc1ccc2ccccc2c1	none (no result: esBAF inh)
COc1cccc(Nc2c([N+](=O)[O-])cncc2[N+](=O)[O-])c1	none
Cc1ccn2cc(C(=O)Nc3ccc4c(c3)OCCO4)nc2c1	none (no result: MLL AF4-AF9 inh, Ecoli rRNA inh)
O=C(NCC1CCOCC1)c1ccc2nc(Cc3cccc(Cl)c3)oc2c1	esBAF inh 46
O=C(c1cccnc1)N1CC[C@H]2[C@H](CO)Nc3ccc(-c4cccc(F)c4)cc3[C@H]21	none (no result: Wnt bcat act, MITF act)
C[C@H]1CN([C@@H](C)CO)C(=O)Cc2cc(N(C)C)ccc2O[C@H]1CN(C)Cc1ccccc1	none (no result: Wnt bcat act, MITF act)
C[C@@H]1CN([C@@H](C)CO)C(=O)Cc2cc(N(C)C)ccc2O[C@@H]1CN(C)Cc1ccc(Oc2ccccc2)cc1	MLL AF4-AF9 inh 38 (no result: Wnt bcat act, MITF act)
O=C(NN=C1CCCC1)c1cc(Cl)cc(Cl)c1O	Ecoli rRNA inh -29
COc1ccc(NC(=O)Nc2ccc3nccnc3c2)cc1	esBAF inh 55, MITF act 96 (no result: MLL AF4-AF9 inh, Wnt bcat act, Ecoli rRNA inh)
Cc1ccccc1C(=O)Nc1ccc2c(c1)CCCN2C(=O)c1cccs1	none
CCc1ccc2oc(C(=O)NCCc3ccc(S(N)(=O)=O)cc3)cc(=O)c2c1	Ecoli rRNA inh -34
Cc1c(Cl)cccc1NC(=O)CCN1CCN(C)CC1	none (no result: Ecoli rRNA inh)
O=C(/C=C/c1ccccc1)/C=C/c1ccccc1	none (no result: Ecoli rRNA inh)
CC(NC(=O)c1cccc(F)c1)C1CC2CCC1C2 (stereo not given)	none (no result: MITF act)
C/C=C/c1ccc([C@@H]2[C@H](CO)N(C(C)=O)C23CN(C(=O)c2ccccc2)C3)cc1	none (no result: esBAF inh, Wnt bcat act, MITF act)
COc1ccccc1C(=O)O/N=C(\N)c1ccc(Cl)cc1	esBAF inh 52 (no result: MLL AF4-AF9 inh, Ecoli rRNA inh)
CNc1nc(-c2ccc3c(c2)CCN3C(=O)c2cccc(F)c2)cs1	none (no result: esBAF inh)
COc1ccccc1Oc1ccc(N/C=C/C(=O)c2ccco2)cc1	esBAF inh 87
Cc1noc(C)c1NC(=O)N(C)C[C@@H]1Oc2c(NC(=O)Nc3ccccc3)cccc2C(=O)N([C@@H](C)CO)C[C@H]1C	none (no result: MLL AF4-AF9 inh, Wnt bcat act, MITF act)
CCOC(=O)CCc1c(C)c2ccc(OC3CCCCC3=O)cc2oc1=O (stereo not given)	Ecoli rRNA inh -21
Cc1cc2ncn(C(=O)N3CCCCCC3)c2cc1C	esBAF inh 49 (no result: MLL AF4-AF9 inh, Ecoli rRNA inh)
COc1ccc(CCNC(=O)C(=O)NCc2ccccn2)cc1	Wnt bcat act 37.4
Cc1occc1C(=O)NNC(=S)Nc1cccc([N+](=O)[O-])c1	Ecoli rRNA inh -19 (no result: MLL AF4-AF9 inh, Wnt bcat act)
COc1cccc(OC)c1C(=O)Nc1ccc(N2CCN(C(=O)c3cccs3)CC2)cc1	none (no result: esBAF inh)
C/C(NC(=O)c1cccs1)=C1\C(=O)C[C@@H]2[C@H]1C2(C)C	esBAF inh 44 (no result: Ecoli rRNA inh)

Screening data from PubChem BioAssay.
